High-throughput results (PubChem)
Rows were chosen to be rich in hits. Some 2.5% of all compounds tested hit in one or more screens of this group.
ABCB6 inh 2: ABCB6 transporter inhibitors, primary screen, K562-ABCB6 cells, flow cytometry, MLPCN library; K562-ABCB6 porphyrin accumulation, 1 h; stronger effect = lower value; AID 602162, 2011; fluorescence ratio to DMSO, % at 10 µM; 0.19% of 360,000 active; ATP-binding cassette sub-family B member 6 (Homo sapiens), Q9NP58;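 active means fluorescence ratio to DMSO below 75%, the collection mean minus 3 SD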;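 further: signal is porphyrin accumulated inside mitochondria; 100% equals median channel fluorescence of DMSO control wells; lower ratio means ABCB6 inhibition with less porphyrin fluorescence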
rCAG binder: binders of r(CAG) RNA repeats, primary screen, biochemical, fluorescence. r(CAG) RNA repeat, TO-PRO-1 dye displacement fluorescence. inhibition, % at 3 µM. 1.3% of 370,000 active;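 active means inhibition above the plate cutoff, the mean of all test compounds on that plate plus 3 SD, cut at about 35% in these data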;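 further: 0% = DMSO alone and 100% = 100 µM mitoxantrone as full dye displacement; higher means more dye released from RNA so lower well fluorescence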
PG9 Ab binder: binders of HIV-1 gp120 antibody PG9, primary screen, biochemical, TR-FRET; AID 624416, 2012; 0.43% of 360,000 active; inhibition, % at 6.7 µM; TR-FRET gp120-PG9 antibody binding; in the data active means inhibition above about 8.5%
Exocytosis inh: LAMP-1 surface exposure blockers, TALL-104 cells – cell-based, flow cytometry, MLPCN library, primary screen; TALL-104 LAMP-1 surface exposure; cells stimulated with thapsigargin and PMA; inhibition, % at 10 µM; 0.66% of 360,000 active;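 active means inhibition above about 55%, limit read from the data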
Granule exo CP1: inhibitors of lytic granule exocytosis, confirmation, TALL-104 cells, flow cytometry, Cherry Pick01 | LAMP-1 externalization; stimulated with PMA plus thapsigargin | 11% of 1,500 active | inhibition, % at 10 µM | shares compounds with Exocytosis inh; in the data active means inhibition above about 60%;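 further: 0% = stimulated vehicle wells and 100% = unstimulated wells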
The depositor's hits bear a star; nt = no result shown.

SMILES	ABCB6 inh 2	rCAG binder	PG9 Ab binder	Exocytosis inh	Granule exo CP1
CN(c1ccccc1)S(=O)(=O)c1cccc(C(=O)NCCc2c[nH]c3ccccc23)c1	107	2	-1	66*	86*
O=C(Nc1cccc(Cl)c1N1CCCC1)c1ccco1	99	2	0	74*	-14
Cc1ccc(C(=O)c2c(C)oc3c2C(=O)C(=O)c2ccccc2-3)cc1	102	nt	nt	103*	42
Cc1cc(C(=O)Nc2ccc(Nc3ccccc3)cc2)ccc1[N+](=O)[O-]	100	10	-1	64*	-3
CCOC(=O)Cn1c(=O)oc2cc(S(=O)(=O)N(C)c3ccc(OC)cc3)ccc21	99	1	-1	59*	-4
Cc1ccc(N2C(=O)CC(Sc3cccs3)C2=O)cc1 (configuration not stated)	99	-2	-1	86*	-8
Cc1cc(C)nc(SCC(=O)c2ccc(O)c(O)c2)n1	98	10	-2	5	nt
COc1ccc(-c2nc(CN3CCN(c4cc(C)nc(C)c4)CC3)c(C)o2)c2ccccc12	101	8	0	58*	36
CC(C)c1ccc(NC2CCCN(C(=O)C3=NN(C)C(=O)CC3)C2)cc1 (configuration not stated)	97	-3	-1	0	nt
COc1cccc2sc(Nc3nc(-c4cc5ccccc5oc4=O)cs3)nc12	102	20	-5	2	nt
Nc1c(C(=O)c2ccccc2)sc2nsc(SCCN3CCCC3)c12	165	-3	-3	64*	-4
CCOc1ccc(OCC)c(NC(=O)CN(c2ccc(OC)cc2)S(=O)(=O)c2c(C)noc2C)c1	104	2	-2	57*	-5
Cc1nnc(NC(=O)CS(=O)(=O)Cc2ccccc2)s1	106	0	-1	-4	nt
CC1(C(=O)NS(=O)(=O)c2ccc(Cl)cc2)CCN1C(=O)Cc1ccsc1 (configuration not stated)	104	4	-1	78*	-14
Cc1ccc2nc(-c3ccc(NC(=S)NC4CC(C)(C)NC(C)(C)C4)cc3)sc2c1	97	15	0	88*	98*
C=C(C)CN1CCN(S(=O)(=O)c2ccc(C)c(N(C)S(=O)(=O)c3ccc(C)cc3)c2C)CC1	100	6	0	6	nt
COCC1CCCN(Cc2cn(Cc3ccccc3)nc2-c2cc3ccccc3o2)C1 (configuration not stated)	87	-4	-2	70*	-5
CCCCCCC(O)(c1ccccc1)C(CN1CCOCC1)c1ccccc1 (configuration not stated)	96	-7	2	0	nt
CN(C)CCCN(C(=O)CCS(=O)(=O)c1ccccc1)c1nc2cc3c(cc2s1)OCO3	103	-1	-1	34	nt
Oc1ccccc1CN1CCCC(N2CCN(c3cccc(C(F)(F)F)c3)CC2)C1 (configuration not stated)	100	0	1	68*	-11
CCCCn1c(=N)n(CC(=O)c2ccc(Br)s2)c2ccccc21	104	17	0	82*	96*
CCC(C(=O)NCCc1ccc(C)cc1)n1nc(C)c2c(C)n(-c3ccccc3)nc2c1=O (configuration not stated)	99	-9	0	86*	-4
CCC(c1nnnn1Cc1ccco1)N(CCc1ccccc1)Cc1cc2cc(C)ccc2[nH]c1=O (configuration not stated)	93	21	-1	3	nt
C[C@H](CO)N1C[C@H](C)[C@@H](CN(C)C(=O)NC2CCCCC2)Oc2ccc(NS(C)(=O)=O)cc2C1=O	97	0	0	73*	0
COc1ccc(CN2CCc3c([nH]c4ccccc34)C2)c(OC)c1C	96	2	-3	56*	-12
SMILES	ABCB6 inh 2	rCAG binder	PG9 Ab binder	Exocytosis inh	Granule exo CP1
CC1(C)Oc2ccc(C(=O)NC3CCCC3)cc2NC1=O	nt	1	nt	nt	nt
COc1ccc(Cn2c(NC(=O)c3ccccc3)nc(Cc3ccccc3)c2Cc2ccccc2)c(OC)c1	nt	7	nt	nt	nt
COC(=O)c1ccc(N2CCCCC2)c(NC(=O)c2ccco2)c1	100	-2	-1	93*	-4
Cc1ccsc1CN(C)C(=O)CN1C(=O)NC2(CCCc3ccccc32)C1=O (configuration not stated)	91	0	-1	-4	nt
O=C(Cc1cccc(C(F)(F)F)c1)Nc1ccc(S(=O)(=O)N2CCCC2)cc1	102	7	0	30	nt
Cc1ccc2oc(C(=O)Nc3ccc(S(=O)(=O)Nc4onc(C)c4C)cc3)c(C)c2c1	92	13	0	2	nt
Cc1cccc(N2C(=O)CC(Sc3nnc(C)s3)C2=O)c1 (configuration not stated)	104	8	0	67*	-1
CCCN(S(=O)(=O)c1ccccc1F)S(=O)(=O)c1ccccc1Br	100	0	-2	57*	-5
CN1/C(=C\C(=O)c2cccnc2)C(C)(C)c2ccccc21	105	-4	-2	-1	nt
Clc1ccc(COc2cccc(CNCc3ccncc3)c2)cc1	93	-6	1	-1	nt
Cc1ccc(-c2cc(C(=O)Nc3ccc(S(=O)(=O)Nc4nc(C)cc(C)n4)cc3)c3ccccc3n2)cc1	105	8	2	-1	nt
CCOC(=O)Cn1c(=O)oc2cc(S(=O)(=O)N(C)c3cccc(C)c3)ccc21	102	-5	1	62*	2
Cc1ccc(/C=N\NC(=O)/C(=C\Nc2nccc(C)n2)NC(=O)c2ccccc2)cc1	95	4	0	-1	nt
Cc1c(C)n(Cc2ccccc2)c2ccc(C(=O)O)cc12	91	3	2	-4	nt
O=C(Cn1nnc(-c2ccccc2F)n1)Nc1ccc(Cl)c(Cl)c1	nt	5	nt	nt	nt
CCCCN(CC)C(=O)CSc1nc2n[nH]c(C)c2c(=N)n1-c1cccc(C)c1	100	0	-2	62*	-10
COc1ccc(CN2CCCC(N3CCN(c4cccc(Cl)c4)CC3)C2)cc1OC (configuration not stated)	97	-6	-2	67*	-15
COC(=O)C1=C(C)N(Cc2ccccc2C(F)(F)F)C(=NCc2ccc(OC)cc2)NC1c1ccc(F)cc1 (configuration not stated)	nt	8	0	nt	nt
CCCN(CC(=O)Nc1ccccc1OC)C(=O)c1cc(-c2ccccc2)nn1-c1ccccc1	99	-1	-2	-4	nt
Cc1c([N+](=O)[O-])nnn1-c1cc(Cl)cc(Cl)c1	102	nt	nt	5	nt
Cc1cc(-c2nnc(SCC(=O)c3ccc(Cl)cc3)o2)no1	106	1	2	-2	nt
CC(C)C(=O)NC(=S)Nc1ccc(S(=O)(=O)Nc2nccs2)cc1	96	10	0	-1	nt
NC(=O)C1CCCN(CC(O)COCc2ccc(Cl)cc2)C1 (configuration not stated)	93	-1	-1	-13	nt
